Assay results taken from PubChem BioAssay (EPA / NIEHS).
Records with an inconclusive call do not appear. More than one record can exist for a structure, and the calls need not agree. Activity calls are given as the source filed them. Rule for the calls: active = hit-call score of the fitted dose curve at least 0.9, where 1 is the maximum; inconclusive = response in the unintended direction; inactive = score below 0.9.

experiment: ACEA_ER_AUC_viability: ACEA Biosciences xCELLigence Real-Time Cell Analysis on Estrogen Receptor Agonism for Viability (AID 2283782);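 note: hit means loss of impedance signal meaning reduced cell growth or viability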
Outline: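 Viability endpoint: reduced impedance area under the curve relative to DMSO, recorded by real-time electrode sensing over ~80 h of continuous exposure. Duplicate plates of T47D in hormone-depleted medium; eight concentrations, 1:4 dilutions, 100 uM maximum.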

Structure (SMILES) | outcome | AC50
FC(F)(F)C(F)(F)CNCC(F)(F)C(F)(F)F | inactive | –
FC(F)(I)C(F)(F)C(F)(F)C(F)(F)I | – | 129 µM (active)
CC(C)(C)c1ccc(OC2CCCCC2O)cc1 (stereo not drawn) | inactive | –
CCCCCCS | – | 50 µM (active)
N=C(N)C(F)(F)C(F)(F)C(F)(F)C(F)(F)C(F)(F)C(F)(F)C(F)(F)F | – | 75 µM (active)
O=C(Cl)C(F)(F)C(F)(F)C(F)(F)C(F)(F)C(F)(F)C(F)(F)C(F)(F)C(F)(F)F | – | 127 µM (active)
COC(OC(C)=O)c1ccccc1 (stereo not drawn) | inactive | –
O=S(=O)(O)C(F)(F)C(F)(F)C(F)(F)C(F)(F)C(F)(F)C(F)(F)C(F)(F)F | inactive | –
CCc1c(Br)c(Br)c(Br)c(Br)c1Br | inactive | –
CCCCOCCOCCOC(=O)CCCCC(=O)OCCOCCOCCCC | inactive | –
Nc1ccc(Oc2cccc(Oc3ccc(N)cc3)c2)cc1 | – | 64.2 µM (active)
FC(F)(F)C(F)(F)C(F)(F)C(F)(F)C(F)(F)CCI | inactive | –
FC(F)(F)C(F)(F)C(F)(F)C(F)(F)C(F)(F)C(F)(F)C(F)(F)I | inactive | –
CC/C=C\CCOC(=O)c1ccccc1 | – | 76.7 µM (active)
FC(F)(F)C(F)(F)C(F)(F)CI | inactive | –
Nc1ccc(S(=O)(=O)Nc2nccs2)cc1 | inactive | 26 µM (active)
Cc1cccc(N(C)C)c1 | – | 25.6 µM (active)
CC(C)=CCCC(C)CCOC(=O)C(C)C (stereo not drawn) | – | 50 µM (active)
Oc1ccc(Nc2ccccc2)cc1 | – | 25.4 µM (active)
CCN(CC)c1ccc2c(C)cc(=O)oc2c1 | – | 17.1 µM (active)
FC(F)(F)C(F)(F)C(F)(F)C(F)(F)C(F)(F)C(F)(F)CC1CO1 (stereo not drawn) | inactive | –
CS(C)(=O)=O | inactive | –
